Bioassay records: PubChem, several laboratories
Rows were chosen to be rich in hits. Some 0.97% of all compounds tested hit in one or more screens of this group.
TLR9-MyD88 inh: inhibitors of TLR9-MyD88 association in cells, primary screen, cell-based, CHO, BLA complementation, fluorescence; inhibition, % at 4.98 µM; hit rate 0.21% among 340,000; AID 504734, 2011; CCF4 FRET ratio; Toll-like receptor 9 (Homo sapiens) + Myeloid differentiation primary response protein …;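 active = inhibition above the mean over all tested compounds plus 3 SD, cut at about 21% in these data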;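 also: 0% = DMSO only wells and 100% = clavulanate BLA inhibitor control wells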
Bfl-1 A1 inh: caspase 3/7 activation in MEF A1-2A-BIM cells, primary screen, A1 inhibitor project, cell-based, luminescence, HTS | caspase activation, % (concentration not given with the values) | AID 2462, 2010 | hit rate 0.066% among 330,000 | Caspase-Glo 3/7 luminescence, 3 h; percent of clofoctol response, vehicle zero;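 active = over half of replicate activation scores above 10%, or exactly half above 10 with the replicate mean above 10; inconclusive = replicate mean below 10 yet half the replicates above 10; inactive = over half of replicates below 10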
NTR1 agonist: agonists of human NTR1, primary screen, imaging, U2OS cells, beta-arrestin-GFP, high content. activation, % at 20 µM. Neurotensin receptor type 1 (Homo sapiens), P30989. NTR1-U2OS beta-arrestin-GFP spot imaging, agonist mode. hit rate 0.17% among 330,000;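 active = activation at or above 40% of the spot to cytoplasm intensity ratio, with at least 20 cells analyzed; inconclusive = wells under 20 cells, flagged as cytotoxic or low count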;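 also: 0% = DMSO without peptide and 100% = 100 nM NTR1 peptide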
TLR4-MyD88 BLA: inhibitors of TLR4-MyD88 association in cells, primary screen, cell-based, HeLa CL3-4, BLA complementation, FRET ratio; Toll-like receptor 4 (Homo sapiens) + Myeloid differentiation primary response protein …; HeLa CL3-4 TLR4/MyD88 BLA complementation; inhibition, % at 8.4 µM; hit rate 0.18% among 200,000; AID 861, 2007; in the data active = inhibition above about 25%;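 also: 0% = vehicle and 100% = reference inhibitor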
B2AR ag: beta2AR agonists driving receptor internalization, primary screen, cell-based, FAP fluorogen, flow cytometry. Beta-2 adrenergic receptor (Homo sapiens), P07550. Am2.2-beta2AR cells. response, % (no concentration beside the values). hit rate 0.43% among 340,000. AID 504454, 2011;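 active = response above a set limit, near 3 SD of response in nonfluorescent compounds, cut at about 42% in these data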
NOD2 RIPK2 PPI: NOD2-RIPK2 binding disruptors in cells, primary screen, fluorescence, CHO cells, BLA complementation; CCF4 ratio; inhibition, % at 4.98 µM; hit rate 0.38% among 360,000; in the data active = inhibition above about 21%;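 also: 0% = vehicle only and 100% = reference blocker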
The depositor's hits bear a star; ? = inconclusive; · = no result given.

SMILES	TLR9-MyD88 inh	Bfl-1 A1 inh	NTR1 agonist	TLR4-MyD88 BLA	B2AR ag	NOD2 RIPK2 PPI
Oc1cc(-c2ccc(N3CCCCC3)nc2)cc2cccnc12	15	-9	8	·	10	22*
CC1CN(S(=O)(=O)c2cccc(C(=O)NCc3ccccn3)c2)CC(C)O1 (stereo not given)	-4	-2	1	·	-2	1
O=C(O)Cc1ccc(C(=O)CSc2ccccc2)s1	-2	-2	2	·	-6	6
O=C(/C=C/c1ccco1)NC(=S)Nc1ccc(N2CCCC2)cc1	1	2	4	-14	44*	-3
COc1ccc(C2C(Oc3ccccc3)C(=O)N2c2cc(C)ccc2C)cc1OC (stereo not given)	-4	0	1	-6	2	-16
CC(C)(C)C1=CC(=O)C(=O)C(C(C)(C)C)=C1	-4	31*	-2	-2	110*	-12
CC(C)(C)c1ccc(C2CC2C(=O)N/N=C\c2ccc[nH]2)cc1 (stereo not given)	-11	0	16	-1	54*	-6
COC(=O)Cn1cc(/C=N/NC(=O)COc2cccc3cccnc23)c2ccccc21	-3	1	2	-4	48*	6
CN(CCO)C(=O)c1ccc(-c2nn(C)c(=O)c3ccccc23)cc1	2	-2	2	-12	2	0
CC(C)C[C@H](NC(=O)c1nc[nH]c1C(=O)NCCCCCNC(=O)OC(C)(C)C)C(=O)OCc1ccccc1	-4	-1	26	-12	5	4
Cc1cc(NCc2cccnc2)nc(N)n1	3	-1	1	·	-1	4
CC(C)c1ccc2[nH]c(O)c(N=NC(=O)c3cccc(S(=O)(=O)Nc4ccc(Cl)cc4)c3)c2c1	1	13*	3	5	-5	-4
CCOc1ccc(Nc2cc(C)nc3nc(C)nn23)cc1	-14	5.2*	-2	-4	1	4
COc1ccc(NC(=O)c2cc(-c3cccnc3)nc3ccc(C)cc23)cc1OC	-8	·	·	-6	32	-3
COc1ccc(CCN(C(=S)Nc2ccccc2)C2CC(=O)N(c3ccccc3)C2=O)cc1 (stereo not given)	5	-1	21	-7	2	4
CC(C)(C)[C@H]1COC(=O)[C@@H](NC(=O)OCC2c3ccccc3-c3ccccc32)C/C=C\C[C@@H](CC(=O)N[C@@H](CO)Cc2ccccc2)C(=O)N1	-7	0	4	·	-2	11
CC(C)(C)c1ccc(S(=O)(=O)NC(=O)C2(C)CCN2C(=O)Cc2cc(F)ccc2F)cc1 (stereo not given)	·	·	·	·	·	5
CC(NC(=O)COC(=O)c1ccc2c(c1)S(=O)(=O)N=C1CCCCCN12)C12CC3CC(CC(C3)C1)C2 (stereo not given)	-6	7.2*	7	12	-9	-1
Cc1ccc(-c2noc(C3CCCN(S(=O)(=O)c4ccc5ccccc5c4)C3)n2)o1 (stereo not given)	-3	-1	2	2	3	4
Nc1nc(Cl)cc(=O)n1Cc1ccc(Cl)cc1	-6	0	2	·	2	-10
O=C(Nc1ccc([N+](=O)[O-])cc1)c1nc[nH]c1C(=O)NC1CCCCC1	-5	47*	13	-4	4	-9
COc1cc(/C=C(/C#N)C(=O)NCCc2c[nH]c3ccccc23)ccc1OCc1ccccc1F	-5	9.4*	0	2	3	11
O=[N+]([O-])c1c(Nc2ccccc2O)ccc2nonc12	-5	-1	0	5	-12	-4
S=C(NCCc1ccccn1)Nc1ccc(Cl)c(Cl)c1	2	1	-1	-9	53*	-8
COC(=O)C=C1CCC2C3CCC4=CC(=O)CCC4(C)C3C(=O)CC12C (stereo not given)	3	·	·	·	94*	-1
COc1cccc(C(=O)Nc2ccc3nc(N4CCN(c5ncccn5)CC4)cc(C)c3c2)c1OC	·	-1	47*	-2	·	·
Cc1ccc(S(=O)(=O)N2CCCCC2)cc1C(=O)N(C)CCOc1ccccc1	-12	2	2	·	-10	7
N#C/C(=C\c1c(Cl)cccc1Cl)c1nc2ccccc2[nH]1	2	0	1	·	56*	15
